Laboratory results from PubChem BioAssay (NCATS).
Results filed as inconclusive are left out. Values without a mark were called inactive. Calls come from the whole dose curve; as a rule, active = well fitted cell-killing curve with a large enough effect; inconclusive = small, poorly fitted or top-dose-only effect; inactive = flat fitted curve, though single readings scatter. Where a SMILES comes first, the peptide text is derived from it.

Assay: qHTS of pediatric cancer cell lines to identify multiple opportunities for drug repurposing: Primary screen for control Hh wild type fibroblast cells (AID 1347106);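 note: a drop in luminescence marks cytotoxicity and a rise apparent proliferation; nearly all actives have a fitted effect of over 55% in size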
Conditions: Hh wild-type fibroblast viability, CellTiter-Glo luminescence, 48 h; series mostly up to 46 µM; activity change, negative = cytotoxic: at the top concentration
Description: Drug repurposing or repositioning has been offered as a strategy for drug development in oncology programs. This approach has special potential for childhood cancers and other rare or orphan diseases, where the expected return on new drug development has been a disincentive to pharmaceuticals.
In this project we exploit the poly-pharmacology of drugs to discover new indications via phenotypic screening of a panel of 19 well-characterized cell lines derived from solid tumors seen in children and adolescents. The goal is to identify approved drugs with previously unrecognized anticancer properties that has the potential to reveal new mechanisms and biological processes involved in carcinogenesis or drug resistance. We employed a titration-based paradigm (quantitative high-throughput screening or qHTS), where all compounds were tested at multiple concentrations for their effect on cell viability. Concentration-response curves (CRCs) were derived directly from the primary screen, and both potency and efficacy values were used to identify compounds with robust bioactivity profiles. We screened the NIH Chemical Genomics Center (NCGC) Pharmaceutical Collection (NPC) and Mechanism Interrogation Plate (MIPE) small molecule collections of approved and investigational compounds against these cell lines; and measured metabolically active cells after 48 hours of compound treatment as a proxy for cell viability.
Assay Submitter: Nathalia J. Martinez, National Center for Advancing Translational Sciences, National Institutes of Health, Rockville, MD, USA; email: natalia.martinez@nih.gov
[1] Shen, M et al. Quantitative high-throughput phenotypic screening of pediatric cancer cell lines identifies multiple opportunities for drug repurposing. Oncotarget 2017 Dec 19;9(4):4758-4772. PMID 29435139.
The cells were obtained from University of North Carolina (UNC), Pediatric Preclinical Testing Program (PPT), and Coriell Institute (CI).
qHTS cell viability assay:
Cells were assayed in growth media at a density of 500-1,000 cells/well. Five microliters of cells were dispensed into 1,536-well, white, solid-bottom, TC-treated plates (Greiner Bio One) using a multidrop dispenser and incubated at 37 degrees C, 5% CO2, under a humidified atmosphere for 5 hours. Twenty-three nanoliters of compounds and controls (neutral control DMSO or positive control bortezomib at final concentration of 2.3 µM) were subsequently transferred by Kalypsys pintool. For primary screens, the MIPE collection was tested at 11-point dilutions (final concentrations range from 0.78 nM to 46 µM) and the NPC collection at 8-point dilutions (final concentrations range from 0.59 nM to 46 µM). Compounds tested in follow-up screens were assayed at 11-point dilutions. Cells were incubated for 48 hours, followed by addition of 3 µL of CellTiter-Glo (Promega). After a 15 min incubation at room temperature, samples were analyzed for luminescence intensity using a ViewLux High-throughput CCD imager equipped with clear filters.
% is set by controls: 0 for no effect and ±100 for the full control effect.

| SMILES | activity change, negative = cytotoxic |
| --- | --- |
| CCCCN(CCN(CCCC)C(=O)N1CCOCC1)C(=O)N1CCOCC1 | -3.12% |
| Nc1ncnc2nc[nH]c12 | 15.5% |
| CC(=O)N[C@@H](CO)C(=O)N[C@@H](CC(=O)O)C(=O)N[C@@H](CCCCN)C(=O)N1CCC[C@H]1C(=O)O (Ac-SDKP-OH) | 6.97% |
| C1=CC2C3C=CC(C3)C2C1 (stereo not given) | 1.83% [at 92.7 µM] |
| CC(C)=CCC/C(C)=C/CC/C(C)=C/C(=O)OCC(=O)[C@@]1(O)CC[C@H]2[C@@H]3CCC4=CC(=O)C=C[C@]4(C)[C@H]3[C@@H](O)C[C@@]21C | 3.67% |
| COc1ccc2c(c1)c(CC(=O)OC/C=C(\C)CC/C=C(\C)CCC=C(C)C)c(C)n2C(=O)c1ccc(Cl)cc1 | 2.53% |
| O=C(CCCCCCCCC#CI)Oc1ccccc1 | 5.6% |
| COC(=O)/C=C(/C)N | 3.43% |
| CN1C(CSCC(F)(F)F)Nc2cc(Cl)c(S(N)(=O)=O)cc2S1(=O)=O (stereo not given) | 8.86% |
| CC(=O)O[C@@H]1CC2C3CCc4cc(OC(=O)c5ccccc5)ccc4C3CCC2(C)[C@H]1OC(C)=O (stereo not given in full) | 5.63% |
| CC(C)C[C@H](NC(=O)CNC(=O)[C@H](Cc1ccc(O)cc1)NC(=O)[C@H](CO)NC(=O)[C@H](Cc1c[nH]c2ccccc12)NC(=O)[C@H](Cc1cnc[nH]1)NC(=O)[C@@H]1CCC(=O)N1)C(=O)N[C@@H](CCCN=C(N)N)C(=O)N1CCC[C@H]1C(=O)NCC(N)=O (stereo in doubt) | 2.16% |
| O=C(O)Cc1ccc(OCCNC[C@H](O)c2ccccc2)cc1 | 8.13% |
| Cc1cccc(N(C)C(=S)Oc2ccc3c(c2)C2CCC3C2)c1 (stereo not given) | 3.92% |
| CCOC(=O)N1CCC(n2c(=O)[nH]c3cc(Cl)ccc32)CC1 | 11.1% |
| CCCc1ncc(C(=O)O)s1 | 9.72% |
| CC(=O)OCC(=O)[C@@]1(O)[C@H](OC(C)=O)C[C@H]2[C@@H]3CCC4=CC(=O)C=C[C@]4(C)[C@@]3(F)[C@@H](O)C[C@@]21C | -4.2% |
| Cc1cccc(N(C)C(=S)Oc2ccc3c(c2)CCC3)c1 | 13.6% |
| C[C@@H](C1=C(CCN(C)C)Cc2ccccc21)c1ccccn1 | -0.29% |
| CN1CC(=O)N2[C@H](c3ccc4c(c3)OCO4)c3[nH]c4ccccc4c3C[C@@H]2C1=O | -2.58% |
| O=C(Nc1ccc(S(=O)(=O)N2CCOCC2)cc1)c1cc(Cl)ccc1NS(=O)(=O)c1ccc(Cl)s1 | 11.1% |

| SMILES | activity change, negative = cytotoxic |
| --- | --- |
| CC(CC(C#N)(c1ccccc1)C(C)C)N(C)C (stereo not given) | -4.55% |
| CN(C)CCOC(c1ccccc1)c1ccc(Br)cc1 (stereo not given) | -3.63% |
| C/C(=C(/OCCOc1ccc(Cl)cc1)c1ccc(Cl)cc1Cl)n1ccnc1 | -8.63% |
| O=C1Cc2cc(Cl)ccc2N1 | 5.89% |
| CC1CC(=O)NN=C1c1ccc(NCC(C)(C)NCC(O)COc2cc(Cl)ccc2C#N)cc1 (stereo not given) | 6.44% |
| CCOC(=O)c1ccc(NC(=O)CN2CCCCC2)cc1 | 9.49% |
| C[C@]12CCC(=O)C=C1CC[C@@H]1[C@@H]2[C@@H](O)C[C@@]2(C)[C@H]1CC[C@]2(O)C(=O)COC(=O)CCC(=O)O | -11.6% |
| CCNC(=O)NCCCOc1cccc(CN2CCCCC2)c1 | -8.81% |
| CCCCOCCOC(=O)c1cccnc1 | -3.9% |
| Nc1ccc(C(=O)OCC(O)CO)cc1 (stereo not given) | 5.81% |
| C[C@H]1NCc2cc(-c3ccc4c(=O)c(C(=O)O)cn(C5CC5)c4c3OC(F)F)ccc21 | 2.41% [at 16.1 µM] |
| O=C1CC2(CCCC2)CC(=O)N1 | 8.94% |
| Cc1ccc(/C=N/n2c(-c3ccccc3)csc2=S)cc1 | 9.44% |
| COc1cc(C=O)ccc1O | 5.86% |
| CN1CCCN=C1/C=C/c1cccs1 | 4.86% |
| CN(C(=O)C(Cl)Cl)c1ccc(OC(=O)c2ccco2)cc1 | -2.55% |
| CCOC(=O)C1=C(C)NC(C)=C(C(=O)OCC)C1c1ccccc1/C=C/C(=O)OC(C)(C)C | 8.49% |
| COC(=O)C1=C(C)NC(COC(N)=O)=C(C(=O)OC(C)C)C1c1cccc(Cl)c1Cl (stereo not given) | 4.88% |
| CCOC(=O)N1CCC(Nc2ccc(Cl)cc2N)CC1 | -2.26% |
| O=C1CC2(CCCC2)CC(=O)N1CCNCC1COc2ccccc2O1 (stereo not given) | 23.3% |
